TEAD-YAP block – TEAD-YAP interaction inhibition; inhibition, % at 9.12 µM; actives 1.4% (n = 640,000); HEK-TIYL cells, TEAD-Gal4/YAP UAS-luciferase luminescence; AID 1259422; in the data active means inhibition above about 32%;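 further: 0% = median of test compound wells and 100% = reference inhibitor wells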
GPR151 activ – human GPR151 activation; Q8TDV0; PathHunter beta-arrestin GPR151 cells, luminescence; activation, % at 11.2 µM; actives 1% (n = 650,000); AID 1508602; in the data active means activation above about 4.9%;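 further: 0% = median of compound wells and 100% = cells with positive control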
MITF inh – human MITF inhibition, primary screen; O75030; AlphaScreen MITF homodimerization, bead proximity signal; inhibition, % at 2.6 µM; actives 0.91% (n = 650,000); AID 1259374; in the data active means inhibition above about 50%;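 further: 0% = vehicle wells with protein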
FBW7 activator – human FBW7 E3 ligase activation, primary screen; AlphaScreen FBW7–phospho-cyclin E peptide binding, activator screen; normalized activity (activation), % at 26.1 µM; actives 0.13% (n = 650,000); AID 1259310; in the data active means normalized activity above about 1.9%;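 further: purified mutant Fbw7 with reduced substrate affinity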
GPR151 confirm – human GPR151 activation, confirmation screen | GPR151 PathHunter beta-arrestin cells, luminescence, 90 min; % of EA-reagent control over plate median | AID 1508609 | 6,700 tested, under 10 active | shares compounds with GPR151 activ | activation, % at 11.2 µM;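 active means mean percent activation across replicates above the confirmation screen cutoff of 4.91%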
GPR119 ag – GPR119 activation, counter-screen for GPR151 activators; AID 1508611; GPR119 PathHunter beta-arrestin cells, luminescence, 90 min; 0 = compound-well median, 100 = enzyme-acceptor control; actives 0.3% (n = 6,700); activation, % at 11.2 µM; shares compounds with GPR151 activ;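 active means mean percent activation in the counterscreen above 29.09%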;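 further: counterscreen on off-target GPR119 to flag nonselective hits from the GPR151 activator screen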
Target sequence (Q8TDV5 whole entry, looked up): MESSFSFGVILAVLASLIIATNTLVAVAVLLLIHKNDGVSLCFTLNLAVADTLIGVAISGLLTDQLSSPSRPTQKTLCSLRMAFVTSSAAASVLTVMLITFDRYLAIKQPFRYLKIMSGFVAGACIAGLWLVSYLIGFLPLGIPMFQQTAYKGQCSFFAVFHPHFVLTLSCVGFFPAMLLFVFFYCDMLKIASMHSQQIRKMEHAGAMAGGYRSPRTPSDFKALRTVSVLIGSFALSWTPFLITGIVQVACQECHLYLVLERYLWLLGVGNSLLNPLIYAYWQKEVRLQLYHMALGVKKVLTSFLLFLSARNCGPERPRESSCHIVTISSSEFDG
* hit, by the source's call; x = no result given. A selection: hits, their analogues and other compounds. The true share with any hit is near 3.5%.

SMILES	TEAD-YAP block	GPR151 activ	MITF inh	FBW7 activator	GPR151 confirm	GPR119 ag
CS(=O)(=O)Nc1ccc(C(=O)NCCc2ccccc2)cc1	-35	5.7*	8	0	1	5
CCC(=O)N1CCN(c2ccc(NC(=O)COc3ccccc3C)cc2)CC1	2	0	14	0	x	x
COC(=O)NNC(=S)NCc1ccc(C)cc1	0	5.6*	-2	0	-1	-11
Cc1cc(C)c(/C=C2\SC(N)=NC2=O)c(C)c1	-3	7.8*	-4	0	0	-1
COc1ccc(C2=NN(C(=O)CSc3nncn3C)C(c3ccc(OC)cc3)C2)cc1 (stereo not given)	-8	-2	-10	0	x	x
Cc1c(Cc2ccc3c(c2)OCO3)sc(NC(=O)c2ccc([N+](=O)[O-])o2)c1C#N	4	2	-3	0	x	x
Cc1cc(C)c(-n2c(O)c(/C=C3\C=CC=N3)c(=O)[nH]c2=O)c(C)c1	46*	7.3*	1	0	1	7
CC(C(=O)Nc1cccc(C(F)(F)F)c1)N(c1ccc(Cl)cc1)S(C)(=O)=O (stereo not given)	-4	6.8*	-12	0	0	0
Cc1cccc2cc(CN(Cc3ccco3)Cc3nnnn3C(C)(C)C)c(=O)[nH]c12	2	6.2*	3	0	0	2
CC(=O)Nc1ccc(/C=C(\c2nc3ccccc3[nH]2)S(=O)(=O)c2ccccc2)cc1	-3	6.6*	6	0	0	3
O=C(/C=C/c1cc([N+](=O)[O-])ccc1O)Nc1cccc(Br)c1	-2	5.6*	-2	0	0	1
CC(C)NC(=O)CN(c1cccc2ccccc12)S(C)(=O)=O	3	8.4*	-16	0	0	-2
CCN1CCCC1CNC(=O)c1ccc(-c2ccco2)nc1NCc1cccnc1 (stereo not given)	6	-1	-7	2	x	x
Cc1c2c(nc3c(C(=O)NCc4ccc5c(c4)OCO5)cnn13)CCCC2	-6	2	5	0	x	x
CNC(=O)c1ccc2c(c1)N=C(C)c1cc(Cl)ccc1S2	2	0	-4	0	x	x
O=C1CCC(C(=O)Nc2cc(F)cc(F)c2)=NN1	9	6.4*	-3	0	1	6
CC(C)[C@H](NC(=O)c1ccc(F)cc1)C(=O)OCC(=O)Nc1ccc(C#N)cc1	-7	7.4*	2	0	0	-12
O=C(Nc1cc(Cl)ccc1O)C1CC(c2ccccc2O)=NO1 (stereo not given)	2	0	-4	0	x	x
O=C1C2C(c3ccc(F)cc3)OC3(C(=O)c4ccccc4C3=O)C2C(=O)N1Cc1ccccc1 (stereo not given)	14	5.6*	10	0	0	5
CC(=O)Nc1ccc(S(=O)(=O)Nc2ccc(C(F)(F)F)cc2[N+](=O)[O-])cc1	9	7.8*	6	0	1	15
Cc1ccc(C)n1-c1ccc(-c2ccnc(-c3ccncc3)n2)cc1	4	5.4*	6	0	0	0
CCN(CC)c1ccc(/C=N\Nc2ccc([N+](=O)[O-])cn2)c(OC)c1	3	1	7	0	x	x
Cc1cc(C)n2nc(CC(=O)N3CC[C@@H](c4ccccc4)[C@H](O)C3)nc2n1	-4	-1	-2	0	x	x
CN1CCN(CCCCOc2cccc([N+](=O)[O-])c2)CC1	6	5.6*	-2	0	0	13
Cc1nc2cc(C(=O)N3CCCC(N4CCOCC4)C3)ccc2n1-c1ccccc1 (stereo not given)	-5	11*	-10	0	0	-6
SMILES	TEAD-YAP block	GPR151 activ	MITF inh	FBW7 activator	GPR151 confirm	GPR119 ag
O=S(=O)(c1ccc(Oc2ccc(S(=O)(=O)N3CCC4(CC3)OCCO4)cc2)cc1)N1CCC2(CC1)OCCO2	5	8.5*	-6	0	0	0
CCOC(=O)Cn1c(Br)nc2c1c(=O)n(C)c(=O)n2C	6	0	-4	0	x	x
CC1CCCN(S(=O)(=O)c2cccs2)C1 (stereo not given)	2	10*	2	0	0	8
CCN1CCC(N(Cc2ccc(F)cc2)C(=O)Nc2cc(F)ccc2F)CC1	-1	5.1*	-5	0	0	10
CCOc1ccccc1-n1c(=S)sc2c(=O)n(-c3ccc(C)cc3)c(SCC(=O)N3CCCC3)nc21	7	2	-4	0	x	x
O=[N+]([O-])c1ccc(S(=O)(=O)Nc2ccc(-c3nc4ccccc4o3)cc2)cc1	-3	0	4	0	x	x
OC(CN1CCOCC1)Cn1cnc2c(SCc3ccccc3)ncnc21 (stereo not given)	0	6.0*	9	0	1	0
CCN(CC)CCCC(C)N=Cc1c(O)n(-c2c(C)cc(C)cc2C)c(=O)[nH]c1=O (stereo not given)	5	-1	1	0	x	x
CCN(C(=O)CCl)c1nc(-c2ccc(Cl)cc2)cs1	-26	1	5	0	x	x
COc1ccc(NC(=S)Nc2ccc(S(N)(=O)=O)cc2)c(OC)c1	-4	0	3	0	x	x
CC(C)CNC(=O)c1cnc2scc(-c3ccccc3)n2c1=O	7	2	-1	-1	x	x
Cn1c(N2CCC(C(=O)NCc3ccncc3)CC2)nc2ccccc21	1	0	-3	1	x	x
COc1ccc(-c2nc(NC(C)=O)sc2C)cc1OC	12	6.0*	12	0	-1	-8
O=C1OC(c2ccc(Cl)cc2Cl)=N/C1=C\c1cccc(Cl)c1Cl	-11	8.0*	-4	0	0	8
CC1(C2CCN(Cc3cc4ccccc4o3)CC2)NC(=O)NC1=O (stereo not given)	-8	1	-7	0	x	x
O=C(N/N=C\c1cccc([N+](=O)[O-])c1)c1[nH]ncc1I	-40	-6	22	1	x	x
CC(=O)OCCNc1cc(Br)c2noc3c2c1C(=O)c1ccccc1-3	-4	2	-9	0	x	x
O=C(Cc1ccccc1Cl)Nc1nc2c(s1)CCCC2	17	2	2	0	x	x
COc1ccc(S(=O)(=O)Nc2ccc(I)cc2)cc1C	4	6.8*	2	0	0	-8
CCCN(CCC)CCCn1cnc2c([nH]c3ccc(OC)cc32)c1=O	-1	5.1*	-4	0	0	5
CCCN(CCC)C(=O)C1=C(C)C(=O)OC12CCC(C)CC2 (stereo not given)	-5	0	-7	0	x	x
O=C(Nc1nc2ccc3ccccc3c2s1)C1CC1	16	2	7	0	x	x
Cc1cc(C)nc(NC(=O)Cc2ccc(F)cc2)n1	-6	13*	-1	0	0	-3
CCOC(CNC(=O)c1ccc2cc[nH]c2c1)(OCC)c1ccncc1	-6	7.3*	5	0	-1	-2
NC(C(=O)N1CCN(c2ccc3cnccc3c2)CC1)c1ccc(-c2ccccc2)cc1 (stereo not given)	-4	7.5*	12	0	0	2
Cn1ncc2c(NCCc3ccc(Cl)cc3Cl)ncnc21	28	5.0*	1	0	3	35*
Cc1cccc2cc(C#N)c(SCC(=O)NC(C)(C)C)nc12	-9	0	0	0	x	x

From PubChem
